Sfp PPTase inh: qHTS Assay for Inhibitors of Bacillus subtilis Sfp phosphopantetheinyl transferase (PPTase); Biochemical Sfp PPTase activity, qHTS; 3.5% of 310,000 active; Potency, µM, for the others: largest response in the series, negative = inhibition, hits mostly inhibitors; AID 1490, 2009; 4'-phosphopantetheinyl transferase ffp (Bacillus subtilis), Q9F4F7;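 also: the enzyme is Sfp with the accession as filed and its product quenches rhodamine fluorescence; 0% = enzyme reaction without inhibitor and -100% = no enzyme wells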
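Reaction rates are the 30-min fluorescence difference (ex 525, em 598 nm) in wells containing 15 nM Sfp, 5 uM rhodamine-CoA and 12.5 uM BHQ-2-YbbR at pH 7.6 with 10 mM MgCl2.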
mIDH1 inhibitor: qHTS for Inhibitors of mutant isocitrate dehydrogenase 1 (IDH1): qHTS | Isocitrate dehydrogenase [NADP] cytoplasmic (Homo sapiens), O75874 | IDH1-R132H enzyme, NADPH consumption, diaphorase/resazurin fluorescence | Potency, µM (titrated, usually from 76.6 µM), inactives show at the top dose activity change, negative = inhibition, hits mostly inhibitors | 0.093% of 390,000 active | AID 602179, 2012; also: nearly all actives have a fitted effect of over 65% in size
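IDH1-R132H (0.5 ug/mL dispensed) in pH 7.5 Tris buffer was preincubated 30 min with compound, then given a substrate mix of 0.016 mM NADPH and 2 mM alpha-KG for 80 min at room temperature; remaining NADPH was read by diaphorase/resazurin fluorescence.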
TrxR1 substrate: qHTS Assay for Substrates of Mammalian Selenoprotein Thioredoxin Reductase 1 (TrxR1): qHTS; Thioredoxin reductase 1, cytoplasmic (Rattus norvegicus), O89049; purified TrxR1 substrate turnover, NADPH consumption readout; Potency, µM (doses to about 114 µM), for inactives: at the top dose activity change, negative = substrate turnover; 0.01% of 390,000 active; also: nearly all actives have a fitted effect of over 50% in size
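Rat TrxR1, dispensed at 90 nM, was prereduced with 400 uM NADPH (final) for 5 min at ~22 deg C, then incubated with compound 15 min before 400 uM selenite. A first-read NADPH fluorescence drop versus no-compound background flagged substrates.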
PLK1 PBD inh: qHTS for Inhibitors of PLK1-PDB (polo-like kinase 1 - polo-box domain): Primary Screen | Plk1 PBD binding of FITC phosphopeptide, fluorescence polarization | Potency, µM, for the others: max response, negative = inhibition, most hits filed as inhibitors | 2.8% of 360,000 active | AID 720504, 2013; also: series mostly up to about 57 µM; nearly all actives have a fitted effect of over 65% in size
TrxR1 inh: qHTS Assay for Inhibitors of Mammalian Selenoprotein Thioredoxin Reductase 1 (TrxR1): qHTS; Thioredoxin reductase 1, cytoplasmic (Rattus norvegicus), O89049; recombinant rTrxR1, NADPH fluorescence consumption, selenite substrate; Potency, µM (top dose mostly 114 µM), inactives show at the highest dose activity change, negative = inhibition, hits mostly inhibitors; 1% of 390,000 active; AID 588453, 2011; also: nearly all actives have a fitted effect of over 65% in size
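Rat TrxR1 (90 nM in the dispensed reagent) was pre-reduced with 400 uM NADPH for 5 min at room temperature, then incubated with compound for 15 min. After 400 uM selenite was added, NADPH fluorescence (Ex 340/Em 450 nm) was followed for 8 min.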
VDR inh: Inhibitors of the vitamin D receptor (VDR): qHTS; Vitamin D3 receptor (Homo sapiens), P11473; VDR-SRC2-3 peptide fluorescence polarization, 2 h; Potency, µM, for the others: max response, negative = inhibition, usual class: inhibitors; 0.93% of 400,000 active; AID 504847, 2011
Target sequence (P11473 whole entry, looked up): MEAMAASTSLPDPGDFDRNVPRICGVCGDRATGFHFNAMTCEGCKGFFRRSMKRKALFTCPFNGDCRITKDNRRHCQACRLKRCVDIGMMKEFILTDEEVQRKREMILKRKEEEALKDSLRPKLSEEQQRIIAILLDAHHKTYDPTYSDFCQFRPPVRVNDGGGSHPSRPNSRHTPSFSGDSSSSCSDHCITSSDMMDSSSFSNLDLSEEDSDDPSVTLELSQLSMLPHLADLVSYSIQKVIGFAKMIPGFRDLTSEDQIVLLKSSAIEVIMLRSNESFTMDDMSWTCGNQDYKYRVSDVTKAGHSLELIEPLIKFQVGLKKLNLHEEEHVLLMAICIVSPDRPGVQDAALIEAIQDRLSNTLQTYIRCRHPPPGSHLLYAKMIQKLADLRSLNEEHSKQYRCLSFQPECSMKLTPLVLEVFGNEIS
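After 23 nl compound addition and a short centrifugation, plates sat for 2 hours at ambient temperature; polarization of fluorescence then indicated loss of VDR binding to peptide SRC2-3.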
Starred values were filed as active, the others as inactive; ? = inconclusive; nt = no result shown; [ ] = remark or other dose. This is a sample that favours compounds with a hit; in the whole collection about 5.2% have one here. Calls follow the shape of the dose curve; as a rule, active = well fitted curve in the direction sought with a large enough effect; inconclusive = small, poorly fitted or top-dose-only effect, or another doubt; inactive = no such curve, though single readings can be large; an effect the other way counts as inactive or inconclusive. Unless noted, % is scaled to controls: 0 for no effect and ±100 for the full control effect; potency is read from the fitted curve at half-maximal effect.

SMILES	Sfp PPTase inh	mIDH1 inhibitor	TrxR1 substrate	PLK1 PBD inh	TrxR1 inh	VDR inh
O=C(N/N=C/C=C/c1ccco1)c1ccncc1	56µM*	-3%	-14%	-3%	40µM*	?
Fc1cc(Br)ccc1Nc1c2c(nc3nc(-c4cccs4)nn13)CCCC2	nt	?	1%[57.1 µM]	nt	0%[57.1 µM]	18%
CCc1ccc[n+](-c2[nH]c(=O)sc2/C=N/NC([S-])=Nc2ccccc2)c1	-21%	8%	-18%	21µM*	-26%	?
Cc1ccccc1NC(=O)c1nc(S(=O)(=O)Cc2ccccc2F)ncc1Cl	nt	nt	19%	nt	3.5µM*	nt
CC(C)c1ccc(S(=O)(=O)N2CCC(n3c(C(F)(F)F)nc4cccnc43)CC2)cc1	nt	4%	-1%[57.1 µM]	nt	7%[57.1 µM]	3%
CSc1nnc2c(n1)OC1(Nc3ccccc3-2)C(=O)Nc2ccccc21 (configuration not stated)	19%	1%	-10%	27µM*	12%	-17%
Cc1ccc(C)c(/C=C2\N=C(c3ccccc3F)OC2=O)c1	-1%	0%	-2%	-17%	-6%	79µM*
CN(C(=O)c1ccc2c(c1)N(Cc1ccccc1F)C(=O)c1ccccc1S2)C1CCCCC1	nt	-10%	1%[57.1 µM]	nt	20%[57.1 µM]	5%
CSC1=C(C#N)C(=O)NC(c2ccccc2O)S1 (configuration not stated)	?	1%	-2%[57.1 µM]	2.1µM*	?	-15%
Cc1cccc(N2CCN(C(=O)c3ccc(NC(=O)c4nsc5ccccc45)cc3)CC2)c1C	nt	-4%	5%[57.1 µM]	nt	26%[57.1 µM]	4%
CC1CCCN(c2ccc([N+](=O)[O-])s2)C1 (configuration not stated)	50µM*	-2%	-20%	-22%	-18%	-27%
COc1ccc(OC)c(C2=NS(=O)(=O)N(C)C(C(=O)Nc3cccc(C(C)=O)c3)=C2)c1	18%	-3%	-9%	19µM*	3%	?
CCOc1ccc(C2c3c(oc4cc(C)c(C)cc4c3=O)C(=O)N2CCCN2CCOCC2)cc1 (configuration not stated)	50µM*	10%	-4%[57.1 µM]	-10%	2%[57.1 µM]	-2%
CCOc1ccc(-c2csc(/C(C#N)=C\c3ccc(O)c([N+](=O)[O-])c3)n2)cc1	79µM*	-19%	-5%	19µM*	-5%	-2%
COc1ccc(C2=Nc3ccccc3N(C(=O)c3ccc4c(c3)OCO4)C2C(=O)Nc2c(C)cccc2C)cc1 (configuration not stated)	nt	nt	nt	-6%	nt	nt
COc1cccc(C(=O)N2CCN(CCc3ccncc3)CC2)c1	nt	0%	2%	nt	?	22%
O=C(Cc1ccc(Br)cc1)NO	nt	nt	5%	nt	8%	nt
O=C(COc1ccc(S(=O)(=O)NC2CCCCC2)cc1)NCc1ccccn1	12%	-4%	11%	-10%	22%	-5%
Cc1cc(C(=O)N/N=C/c2ccc(C)o2)c2ccccc2n1	-25%	9%	-11%	-1%	-17%	2%
COc1cccc(NC(=O)CN(C)CC(=O)c2c(C)[nH]c3ccccc23)c1	nt	-18%	-2%	-2%	79µM*	-2%
C/[N+]([O-])=C\c1cccc(OCCN2CCN(c3ncc(C(F)(F)F)cc3Cl)CC2)c1	?	-6%	-2%	12µM*	13%	-3%
COc1ccc(-c2cnc3c(NC(C)=O)cc(-c4cccc(NS(C)(=O)=O)c4)cn23)cc1OC	nt	nt	nt	2%	nt	nt
CCc1cccc(OCCCCNCCO)c1	-10%	10%	8%	27µM*	-35%	0%
O=C1/C(=C\c2ccccn2)SC(=S)N1Nc1ncc(C(F)(F)F)cc1Cl	50µM*	-5%	-13%	?	?	?
CCN(CC)c1ccc(CNc2nc3ccccc3n2C(C)C)cc1	8%	-3%	-7%[57.1 µM]	19µM*	-3%[57.1 µM]	-22%
SMILES	Sfp PPTase inh	mIDH1 inhibitor	TrxR1 substrate	PLK1 PBD inh	TrxR1 inh	VDR inh
COc1ccc(C(=O)Nc2ccc(/C(C)=N/NC(=O)c3ccncc3)cc2)cc1	50µM*	nt	nt	nt	nt	nt
CC(=O)N1c2ccc(S(=O)(=O)N3CCCC3)cc2CC1C(=O)NCc1cccc(F)c1 (configuration not stated)	13%	-7%	1%	24µM*	12%	-31%
CN1CCN(C(=S)C(=O)Nc2ccccc2)CC1	50µM*	14%	9%[57.1 µM]	?	13%[57.1 µM]	-9%
COCc1nnc(NC(=O)c2cc(OC)c(OC)cc2[N+](=O)[O-])s1	15%	-2%	-8%	30µM*	-6%	-16%
O=C1NNC(c2ccccc2)=N/C1=C\c1ccco1	35µM*	8%	-2%	?	-35%	-12%
Cc1ccc2c(C(=O)CN3CCC(C(N)=O)CC3)c(C)[nH]c2c1	-8%	nt	nt	nt	nt	nt
CCN(CC)c1ccc(NC(=O)c2ccccn2)cc1S(=O)(=O)Nc1ccccc1OC	nt	10%	-5%	6.7µM*	-10%	79µM*
CCc1ccccc1NC(=O)CN1CCCN(Cc2cc(C)ccc2C)S1(=O)=O	nt	2%	3%	nt	31%	7%
O=C(c1cccc(S(=O)(=O)N2CCN(c3ccc(F)cc3)CC2)c1)N1CCCC(C(F)(F)F)C1 (configuration not stated)	nt	4%	-1%	-7%	14%	-24%
Cc1ccccc1-c1cc(C(=O)Nc2sc(C)c(C)c2C(N)=O)c2ccccc2n1	50µM*	2%	-10%	27µM*	-19%	-1%
O=C(CCS(=O)(=O)c1ccccc1)N(CCCN1CCOCC1)c1nc2ccc(F)cc2s1	nt	9%	8%	?	7.1µM*	-14%
O=c1cc(O)nc(-c2ccccc2)s1	13µM*	-7%	4%[57.1 µM]	?	10%[57.1 µM]	-23%
CC(C)CCn1c(=O)c2sccc2n2c(CCCC(=O)Nc3ccc(F)c(Cl)c3)nnc12	nt	-1%	-9%	nt	-14%	4%
O=C1C2C3C=CC(CO)(O3)C2C(=O)N1c1ccc(-c2ccccc2)cc1 (configuration not stated)	5µM*	nt	nt	nt	nt	nt
COc1ccc(CCC(=O)OCC(=O)Nc2sccc2C#N)cc1	nt	3%	1%	-2%	14%	-5%
C/C(=N\O)C(=O)NCC1CCNCC1	9%	-2%	5%	27µM*	-8%[57.1 µM]	5%

From PubChem
